Rows were chosen to be rich in hits. Some 19% of all compounds tested hit in one or more screens of this group.
DT40 TDP1 no CPT: qHTS for Inhibitors of human tyrosyl-DNA phosphodiesterase 1 (TDP1): qHTS in cells in absence of CPT; Potency, µM (series often up to 46.2 µM), without a hit: at the highest dose activity change, negative = growth inhibition, most hits filed as inhibitors; AID 686978, 2013; DT40 Tdp1-/- hTDP1 cells, no CPT, ATP luminescence, 48 h; 420,000 compounds, 15% hits; also: potency is read from the fitted curve at half-maximal effect; % is scaled to controls: 0 for no effect and ±100 for the full control effect; nearly all actives have a fitted effect of over 55% in size
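Compound effects on proliferation are scored in DT40 Tdp1-/-;hTDP1 cells in the absence of CPT. ATP levels (CellTiter-Glo luminescence) are recorded after a ≥48 hr, 37 °C incubation.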
HepG2 tox: qHTS for Inhibitors of TGF-b: Cytotox Counterscreen. HepG2 CAGA-GFP viability, ATP luminescence, 18 h. 410,000 compounds, 0.76% hits. AID 588856, 2011. Potency, µM (top dose mostly 46.1 µM), inactives show at the highest dose activity change, negative = cytotoxicity, usual class: cytotoxic; also: potency is read from the fitted curve at half-maximal effect
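CellTiter-Glo luminescence gave cytotoxicity after 18 hours at 37 degrees C. The cells were HepG2 CAGA-GFP in 1% FBS DMEM, stimulated with 500 pg/mL TGF-beta after compound addition. %Activity was normalised to no-cell wells (complete cell-killing) and DMSO (no toxicity), and curves were fitted and classified.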
TDP1 cell CPT: qHTS for Inhibitors of human tyrosyl-DNA phosphodiesterase 1 (TDP1): qHTS in cells in presence of CPT | Potency, µM (highest dose often 46.2 µM), for inactives: top-dose activity change, negative = growth inhibition, actives largely listed as inhibitors | 420,000 compounds, 12% hits | chicken DT40 Tdp1-/-;hTDP1 cells + 20 nM CPT, ATP luminescence, 48 h; also: potency is read from the fitted curve at half-maximal effect; % is scaled to controls: 0 for no effect and ±100 for the full control effect; nearly all actives have a fitted effect of over 55% in size
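Chicken DT40 Tdp1-/- cells complemented with human TDP1, 400 cells/well, exposed to compounds plus 20 nM camptothecin for at least 48 h at 37 C; viability read as ATP content by CellTiter-Glo luminescence.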
IL-1B inflam inh: qHTS for Inhibitors of Inflammasome Signaling: IL-1-beta AlphaLISA Primary Screen | THP-1 LPS/ATP IL-1B secretion, AlphaLISA, 16 h; active compounds read low | activity change, % at 57.5 µM | 360,000 compounds, 4.7% hits; in the data active = activity change below about -50%; inconclusive = mostly about -30% to -49%; also: % is scaled to controls: 0 for no effect and ±100 for the full control effect
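THP-1 cells pretreated 1 hr with compounds (up to 57.5 uM final), then stimulated with LPS (250 ng/mL final) plus ATP (1.25 mM final); secreted IL-1B measured by AlphaLISA after 16 hr, decreased signal indicating inhibition.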
ASM inhibitor: Inhibitors of Secretory Acid Sphingomyelinase (S-ASM): qHTS. placental ASM, HMU-PC fluorogenic substrate, 60 min. Potency, µM (titrated, usually from 57.5 µM), for inactives: top-dose activity change, negative = inhibition, hits mostly inhibitors. 340,000 compounds, 0.006% hits; also: potency is read from the fitted curve at half-maximal effect
Target sequence (P17405 47-631 limits assumed): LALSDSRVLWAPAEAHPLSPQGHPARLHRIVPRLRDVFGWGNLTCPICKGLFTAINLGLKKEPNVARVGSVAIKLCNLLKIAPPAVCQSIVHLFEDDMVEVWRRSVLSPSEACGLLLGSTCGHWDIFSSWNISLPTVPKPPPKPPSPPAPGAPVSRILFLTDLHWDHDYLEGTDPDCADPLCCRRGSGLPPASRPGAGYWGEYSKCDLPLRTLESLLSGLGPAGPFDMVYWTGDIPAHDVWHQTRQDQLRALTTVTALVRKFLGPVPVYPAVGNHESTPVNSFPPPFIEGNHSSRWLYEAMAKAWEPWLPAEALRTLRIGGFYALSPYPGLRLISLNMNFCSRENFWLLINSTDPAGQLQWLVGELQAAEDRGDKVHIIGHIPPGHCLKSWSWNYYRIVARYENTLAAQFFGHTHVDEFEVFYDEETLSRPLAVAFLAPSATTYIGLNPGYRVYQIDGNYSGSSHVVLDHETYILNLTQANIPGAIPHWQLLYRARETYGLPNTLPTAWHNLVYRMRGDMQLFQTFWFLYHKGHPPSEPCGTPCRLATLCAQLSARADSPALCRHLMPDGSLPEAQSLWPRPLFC
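qHTS format. ASM enzyme prepared from human placenta hydrolyses the fluorogenic substrate HMU-PC0 (9 uM final) over 60 min at 37 °C after a 10 min compound preincubation.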
TGFb inhibitor: qHTS for Inhibitors of TGF-b | HepG2 CAGA-GFP TGF-b/SMAD3 reporter, GFP fluorescence, 18 h; TGF-beta stimulated, 500 pg/mL final | Potency, µM (titrated, usually from 46.1 µM), inactives show at the top dose activity, negative = inhibition, usual class: inhibitors | 410,000 compounds, 1.2% hits | AID 588855, 2011; also: potency is read from the fitted curve at half-maximal effect; % is scaled to controls: 0 for no effect and ±100 for the full control effect; nearly all actives have a fitted effect of over 65% in size
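TGF-beta reporter screen: HEPG2 CAGA-GFP, 1% FBS, 500 pg/mL TGF-beta final, 18 h; per-cell GFP summed per well; curves fitted and categorized by class.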
* marks the source's active call; other numbers are inactive results. Unless noted, calls follow the shape of the dose curve; as a rule, active = well fitted curve in the direction sought with a large enough effect; inconclusive = small, poorly fitted or top-dose-only effect, or another doubt; inactive = no such curve, though single readings can be large; an effect the other way counts as inactive or inconclusive.

`O=C(COc1ccccc1F)Nc1ccccc1C(=O)OCc1cc(=O)n2nc(C3CC3)sc2n1` gave DT40 TDP1 no CPT -16.2%, HepG2 tox -0.8%, TDP1 cell CPT -5.8% and TGFb inhibitor 5.3%.
Screening Cc1ccc(S(=O)(=O)N2CCC(C(=O)Nc3ccccc3N3CCCCC3)CC2)cc1C returned DT40 TDP1 no CPT inconclusive, HepG2 tox 0.0%, TDP1 cell CPT 18.4µM*, IL-1B inflam inh 15.6, ASM inhibitor 1.8% and TGFb inhibitor -9.3%.
`CCOc1ccc(C(=O)Nc2ccc3oc(-c4cccnc4)nc3c2)cc1` gave DT40 TDP1 no CPT -16.2%, HepG2 tox 14.1%, TDP1 cell CPT 1.1% and TGFb inhibitor -28.9%.
COc1ccc(CCN(C)C(=O)c2cc(-c3ccccc3)nc3ccc(C)cc23)cc1OC was read as DT40 TDP1 no CPT inconclusive, HepG2 tox 17.9%, TDP1 cell CPT inconclusive, IL-1B inflam inh -23.1, ASM inhibitor -2.0% and TGFb inhibitor 4.7%.
Screening COc1ccc(Cc2c(-c3cccc(Br)c3)nc3ccc(Cl)cn23)c(C)c1 returned DT40 TDP1 no CPT inconclusive, HepG2 tox -37.5%, TDP1 cell CPT 0.3%, IL-1B inflam inh 19.8 and TGFb inhibitor -15.4%.
`CN(C)S(=O)(=O)c1ccc(C(=O)NCCc2ccco2)cc1` gave DT40 TDP1 no CPT 23.1µM*, HepG2 tox -5.4%, TDP1 cell CPT -7.6%, IL-1B inflam inh -4.0, ASM inhibitor 10.0% and TGFb inhibitor 12.8%.
`C[C@H](C[C@H](N)C(=O)O)C(=O)O` gave DT40 TDP1 no CPT -4.0% and TDP1 cell CPT 1.2%.
O=C(Nc1ccc(N2CCN(C(=O)c3ccco3)CC2)cc1)C(c1ccccc1)c1ccccc1 was read as DT40 TDP1 no CPT 16.4µM*, HepG2 tox 18.7%, TDP1 cell CPT 20.6µM*, IL-1B inflam inh 9.5, ASM inhibitor -3.5% and TGFb inhibitor -3.8%.
Screening O=c1ccc(S(=O)(=O)N2CCCC2)cn1Cc1ccc(Cl)cc1Cl returned DT40 TDP1 no CPT 11.6µM*, HepG2 tox -15.5%, TDP1 cell CPT 20.6µM*, IL-1B inflam inh -4.5, ASM inhibitor 2.3% and TGFb inhibitor inconclusive.
`CC1(C(=O)Nc2ccc(Cl)c(Cl)c2)CCN1C(=O)CCC1CCCC1` (stereo not given) gave DT40 TDP1 no CPT 23.1µM*, HepG2 tox -20.1%, TDP1 cell CPT 23.1µM*, IL-1B inflam inh 3.7 and TGFb inhibitor inconclusive.
For NC(=O)CSc1nnc(-c2cccc(S(=O)(=O)N3CCOCC3)c2)n1C1CCCCCC1 the results were DT40 TDP1 no CPT 7.31µM*, HepG2 tox 23.3%, TDP1 cell CPT 5.8µM*, IL-1B inflam inh 0.0, ASM inhibitor -1.0% and TGFb inhibitor inconclusive.
Screening Cc1ccccc1CNC(=O)c1cc2cc(S(=O)(=O)N3CCCCC3)ccc2n1C returned DT40 TDP1 no CPT 18.4µM*, HepG2 tox -2.8%, TDP1 cell CPT inconclusive and TGFb inhibitor -1.0%.
For CCNc1ccc(-c2nc(-c3ccco3)no2)cc1[N+](=O)[O-] the results were DT40 TDP1 no CPT -10.9%, HepG2 tox -4.9%, TDP1 cell CPT -5.9% and TGFb inhibitor inconclusive.

Screening data deposited in PubChem BioAssay by National Center for Advancing Translational Sciences (NCATS).
